# According to the supplement of paper PMC8728848:
# The sample as a whole holds a higher share of the strongest signals than the screen did.
# B1: Epa1-NP-mutant-Y228A (Candida glabrata), Q6VBJ0 (protein)
# chain: MILNPALFLNKCVCIYTTLILLLLTNGGYATSSNDISLASKDPTTFPLGCSPDITTPKKGLSMELYSYDFRKKGSYPCWDAAYLDPNYPRTGYKSHRLLAKVDGVTGNINFYYHATKGCTPQLGHLPASYNYPKPLTMTNFTMLLYGYFRPKVTGFHTFTISADDLLFVNFGAGNAFDCCRRDSSADHFGNYQAYAIWGSKTAKDELTVHLDAGVYYPIRLFYNNREADGALSFTFKTESNENTVSDFSEYFFSLDDTEEGCPGLISYDSSCASVKTSKIIGIDYHTETPNENLVPITKTIYHLGIPCTGTTTTPLCGSGFYDPLANKCVTINTSSTSSVTKTTSHTTSKEVSFHSSISSQKTLIPKSIPSPYGPIKSQSIPTEMETSSEISSSEYAFSDVISTPSHSPYTKKHSSLNSSSYTSTVIHSLTSYSISQGIFSTSLSEQNITSKSSTDKFSTATSMSNNITQSSIIISQFSTNNENYTTTSMHTSSDKISTETLNNSISTTTSILFSNSSTILKNNTTIISSDKDTHYHPVNPTIVCSTNKTEIICASITQPSISNSNNHWSSSVLKFNSTTVRSTLPSSAGSNETSINVPFSSSTESNTSTSSTSTSNSKMVRSTLPSSAGSNETSISVPFSSSTESNTSTSSTSTSNSKMVRSTLPSSAGSNETSINVPFSSSTESNTSTSSTSTSNSKTVRSTPFSSAGIIMTSLSQRNNKSASSYASSNSKCYNTADSCRKVHSTPSYLLTSSYTSEGVDYDCSLVSTKLKINDTNCVNNKHTTKSCLKTSVTTTIPTLEIKTARKSSSNTIGLHSYPTSSPNKSISSAPIIGYISSFKTIKTASPSYQTSDLTTITTITSLNNPGSTAVENTHESNDKSRKTSSNDISSKHSVIKETKDAVESSNKSHQTNTLKCSSIIIASSSHNSYESLGGTTLTLTLSKVYSPQNNDTLPFLEISEVNPSRTVLPESSKMMQYLTSTEERNKTARNTIATNIVSISTFHFEGEGNAIRMGYTQLLLMLIGIIVMNIGT
# Legend:
# Experiment in all cases: glycan array binding signal (z-score within array); higher = stronger binding
# Details in all cases: glycan notation: IUPAC condensed, linker removed; mutation: Y228A
# [1] = biological target: Fuc(a1-2)Gal(b1-3)GlcNAc(b1-3)[Gal(b1-4)GlcNAc(b1-6)]Gal(b1-4)Glc
# How it was run: (§1)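 Negative Z-scores can be read as non-binding. The Z-score is calculated within each array and then averaged across arrays of one protein sequence at different concentrations or buffers and across linkers. Arrays, 3228 in all, were curated from the Consortium for Functional Glycomics database and kept only where the protein sequence was available.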
# [2] = biological target: Fuc(a1-2)Gal(b1-3)[Fuc(a1-4)]GlcNAc(b1-2)Man(a1-3)[Fuc(a1-2)Gal(b1-3)[Fuc(a1-4)]GlcNAc(b1-2)Man(a1-6)]Man(b1-4)GlcNAc(b1-4)[Fuc(a1-6)]GlcNAc(b1-4)[Fuc(a1-6)]GlcNAc
# How it was run: as §1
# [3] = biological target: Fuc(a1-2)Gal(b1-4)GlcNAc(b1-2)Man(a1-3)[Fuc(a1-2)Gal(b1-4)GlcNAc(b1-2)Man(a1-6)]Man(b1-4)GlcNAc(b1-4)GlcNAc
# How it was run: as §1
# [4] = biological target: Fuc(a1-2)Gal(b1-4)GlcNAc6S
# How it was run: as §1
# [5] = biological target: Fuc(a1-2)Gal(b1-4)[Fuc(a1-3)]GlcNAc(b1-3)GalNAc
# How it was run: as §1
# [6] = biological target: Fuc(a1-2)Gal6S(b1-4)Glc6S
# How it was run: as §1
# [7] = biological target: Fuc(a1-2)[Gal(a1-3)]Gal(b1-4)[Fuc(a1-3)]Glc
# How it was run: as §1
# [8] = biological target: Fuc(a1-2)[GalNAc(a1-3)]Gal(b1-3)GalNAc(a1-3)[Fuc(a1-2)]Gal(b1-4)GlcNAc
# How it was run: as §1
# [9] = biological target: Fuc(a1-2)[GalNAc(a1-3)]Gal(b1-3)GlcNAc(b1-3)GalNAc
# How it was run: as §1
# [10] = biological target: Fuc(a1-2)[GalNAc(a1-3)]Gal(b1-4)GlcNAc(b1-3)[Fuc(a1-2)[GalNAc(a1-3)]Gal(b1-4)GlcNAc(b1-6)]GalNAc
# How it was run: as §1
# [11] = biological target: Fuc(a1-3)[Gal(b1-4)]GlcNAc(b1-6)GalNAc
# How it was run: as §1
# [12] = biological target: Fuc(a1-3)[Gal(b1-4)]GlcNAc(b1-6)[Gal(b1-3)GlcNAc(b1-3)]Gal(b1-4)Glc
# How it was run: as §1
# [13] = biological target: Gal(a1-2)Gal
# How it was run: as §1
# [14] = biological target: Gal(a1-3)Gal(b1-4)GlcNAc(b1-2)Man(a1-3)[Gal(a1-3)Gal(b1-4)GlcNAc(b1-2)Man(a1-6)]Man(b1-4)GlcNAc(b1-4)GlcNAc
# How it was run: as §1
# [15] = biological target: Gal(a1-3)GalNAc
# How it was run: as §1
# [16] = biological target: Gal(a1-4)Gal(b1-4)GlcNAc(b1-2)Man(a1-3)[Gal(a1-4)Gal(b1-4)GlcNAc(b1-2)Man(a1-6)]Man(b1-4)GlcNAc(b1-4)GlcNAc
# How it was run: as §1
# [17] = biological target: Gal(b1-3)Gal
# How it was run: as §1
# [18] = biological target: Gal(b1-3)Gal(b1-4)GlcNAc
# How it was run: as §1
# [19] = biological target: Gal(b1-3)GalNAc(a1-3)[Fuc(a1-2)]Gal(b1-4)Glc
# How it was run: as §1
# [20] = biological target: Gal(b1-3)GlcNAc(a1-3)Gal(b1-4)GlcNAc
# How it was run: as §1
# [21] = biological target: Gal(b1-3)GlcNAc(b1-2)Man
# How it was run: as §1
# [22] = biological target: Gal(b1-3)GlcNAc(b1-2)Man(a1-3)[Gal(b1-3)GlcNAc(b1-2)Man(a1-6)]Man(b1-4)GlcNAc(b1-4)[Fuc(a1-6)]GlcNAc
# How it was run: as §1
# [23] = biological target: Gal(b1-3)GlcNAc(b1-2)Man(a1-3)[GlcNAc(b1-4)][Gal(b1-3)GlcNAc(b1-2)Man(a1-6)]Man(b1-4)GlcNAc(b1-4)GlcNAc
# How it was run: as §1
# [24] = biological target: Gal(b1-3)GlcNAc(b1-3)Gal(b1-4)GlcNAc(b1-6)[Gal(b1-3)GlcNAc(b1-3)]Gal(b1-4)Glc
# How it was run: as §1
# [25] = biological target: Gal(b1-3)GlcNAc(b1-6)Gal(b1-4)GlcNAc
# How it was run: as §1
# [26] = biological target: Gal(b1-3)GlcNAc(b1-6)GalNAc
# How it was run: as §1
# [27] = biological target: Gal(b1-3)GlcNAc6S
# How it was run: as §1
binder,measurement,setting,value
B1,glycan array binding signal (z-score),[1],-0.261
same,glycan array binding signal (z-score),[2],-0.098
same,glycan array binding signal (z-score),[3],-0.023
same,glycan array binding signal (z-score),[4],-0.027
same,glycan array binding signal (z-score),[5],-0.103
same,glycan array binding signal (z-score),[6],-0.325
same,glycan array binding signal (z-score),[7],-0.203
same,glycan array binding signal (z-score),[8],-0.281
same,glycan array binding signal (z-score),[9],0.018
same,glycan array binding signal (z-score),[10],-0.156
same,glycan array binding signal (z-score),[11],-0.289
same,glycan array binding signal (z-score),[12],-0.025
same,glycan array binding signal (z-score),[13],-0.233
same,glycan array binding signal (z-score),[14],-0.232
same,glycan array binding signal (z-score),[15],-0.151
same,glycan array binding signal (z-score),[16],0.054
same,glycan array binding signal (z-score),[17],11.6
same,glycan array binding signal (z-score),[18],10.2
same,glycan array binding signal (z-score),[19],0.088
same,glycan array binding signal (z-score),[20],-0.17
same,glycan array binding signal (z-score),[21],3.19
same,glycan array binding signal (z-score),[22],2.29
same,glycan array binding signal (z-score),[23],2.24
same,glycan array binding signal (z-score),[24],2.26
same,glycan array binding signal (z-score),[25],2.32
same,glycan array binding signal (z-score),[26],-0.142
same,glycan array binding signal (z-score),[27],7.1
